From PubChem BioAssay AID1159580 (chemical genetic matrix, 2015)
“And” between values parts separate entries of the source, which are not always exact repeats. Equal entries are not always repeated. About 2,000 (36%) of roughly 5,500 compounds were called active. About 18% were inconclusive and are not listed. Cut-off read from the data, not from the text of the source: active = normalized growth mostly below about 0.91 (no sharp cut-off); inconclusive = no clear call, values can overlap the other calls; inactive = mostly above about 0.92. The list shows a part of the results.

Test: chemical genetic growth profiling, strain panel (AID 1159580);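 note: tested at 20 µM; growth read once vehicle control cultures reached saturation at 30 °C; 1 = growth at the plate median or of vehicle wells; lower values mean less growth of the strain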
Settings: S. cerevisiae deletion strains, growth OD

Measured: normalized growth

C=C1[C@H]2CC[C@@]3(C)[C@H](c4ccoc4)OC(=O)C[C@]13O[C@H]1C[C@H](O)C(C)(C)[C@H](CC(=O)OC)[C@]12C
inactive: locus YAL021C, strain ccr4, stronger effect = lower value 0.998 | locus YAL026C, strain drs2, stronger effect = lower value 1.05 | locus YAL030W, strain snc1, stronger effect = lower value 1.02 | locus YBL061C, strain skt5, stronger effect = lower value 1.02 | locus YBR009C, strain hhf1, stronger effect = lower value 1.01 | locus YBR021W, strain FUR4, stronger effect = lower value 0.985 | locus YBR023C, strain chs3, stronger effect = lower value 1.01 | locus YBR171W, strain sec66, stronger effect = lower value 1.02 | locus YBR229C, strain ROT2, stronger effect = lower value 0.999 | locus YBR231C, strain swc5, stronger effect = lower value 1.04 | locus YBR279W, strain paf1, stronger effect = lower value 1.02 | locus YCL011C, strain gbp2, stronger effect = lower value 1.01 | locus YCL016C, strain dcc1, stronger effect = lower value 1 | locus YCL029C, strain bik1, stronger effect = lower value 1.01 | locus YCL061C, strain MRC1, stronger effect = lower value 1.03 | locus YCL069W, strain vba3, stronger effect = lower value 1.02 | locus YCR088W, strain abp1, stronger effect = lower value 1.02 | locus YDL005C, strain med2, stronger effect = lower value 1.02 | locus YDL035C, strain GPR1, stronger effect = lower value 1 | locus YDL040C, strain nat1, stronger effect = lower value 1.02 | locus YDL074C, strain BRE1, stronger effect = lower value 0.99 | locus YDL101C, strain DUN1, stronger effect = lower value 1 | locus YDL134C, strain PPH21, stronger effect = lower value 1 | locus YDL185W, strain tfp1, stronger effect = lower value 1.03 | locus YDL192W, strain arf1, stronger effect = lower value 1.02 | locus YDR001C, strain nth1, stronger effect = lower value 1.02 | locus YDR069C, strain doa4, stronger effect = lower value 1.03 | locus YDR101C, strain arx1, stronger effect = lower value 1.01 | locus YDR137W, strain rgp1, stronger effect = lower value 0.975 | locus YDR159W, strain sac3, stronger effect = lower value 1.04 | locus YDR162C, strain NBP2, stronger effect = lower value 1.01 | locus YDR195W, strain ref2 1.03 | locus YDR297W, strain sur2, stronger effect = lower value 1.03 | locus YDR318W, strain mcm21, stronger effect = lower value 1.02 | locus YDR334W, strain swr1, stronger effect = lower value 1.02 | locus YDR335W, strain msn5, stronger effect = lower value 1.02 | locus YDR388W, stronger effect = lower value 1.02 | locus YDR392W, strain spt3, stronger effect = lower value 0.927 | locus YDR502C, strain sam2, stronger effect = lower value 1.02 | locus YEL003W, strain gim4, stronger effect = lower value 1.03 | locus YEL037C, strain rad23, stronger effect = lower value 1.01 | locus YEL061C, strain CIN8 (second series), stronger effect = lower value 1.02 | locus YEL061C, strain CIN8, stronger effect = lower value 0.998 | locus YER015W, strain faa2, stronger effect = lower value 1.03 | locus YER016W, strain bim1, stronger effect = lower value 1.02 | locus YER110C, stronger effect = lower value 1.02 | locus YER111C, strain swi4, stronger effect = lower value 1.03 | locus YER155C, strain BEM2 (second series), stronger effect = lower value 1.04 | locus YER155C, strain BEM2, stronger effect = lower value 1 | locus YER167W, strain BCK2, stronger effect = lower value 1 | locus YFR010W, strain ubp6, stronger effect = lower value 1.04 | locus YGL078C, strain dbp3, stronger effect = lower value 1.02 | locus YGL086W, strain mad1, stronger effect = lower value 1 | locus YGL167C, strain pmr1, stronger effect = lower value 1.02 | locus YGL173C, strain kem1, stronger effect = lower value 1.04 | locus YGL227W, strain vid30, stronger effect = lower value 1.03 | locus YGL240W, strain doc1, stronger effect = lower value 1.02 | locus YGL248W, strain PDE1, stronger effect = lower value 0.999 | locus YGL253W, strain hxk2, stronger effect = lower value 1.03 | locus YGR078C, strain PAC10, stronger effect = lower value 0.999 | locus YGR135W, strain pre9, stronger effect = lower value 1.02 | locus YGR252W, strain gcn5, stronger effect = lower value 1.02 | locus YHR013C, strain ard1, stronger effect = lower value 1 | locus YHR027C, strain rpn1, stronger effect = lower value 1.02 | locus YHR030C, strain SLT2, stronger effect = lower value 0.986 | locus YHR079C, strain IRE1 (second series), stronger effect = lower value 1.02 | locus YHR079C, strain IRE1, stronger effect = lower value 0.977 | locus YHR094C, strain hxt1, stronger effect = lower value 1.02 | locus YHR129C, strain ARP1, stronger effect = lower value 1.01 | locus YHR142W, strain chs7, stronger effect = lower value 1.01 | locus YHR200W, strain rpn10, stronger effect = lower value 1 | locus YIL066C, strain RNR3, stronger effect = lower value 1.01 | locus YIL073C, strain SPO22, stronger effect = lower value 1.07 | locus YIL125W, strain kgd1, stronger effect = lower value 1.01 | locus YIR030C, strain dcg1, stronger effect = lower value 1.02 | locus YJL092W, strain hpr5, stronger effect = lower value 1.03 | locus YJL095W, strain BCK1 (second series), stronger effect = lower value 1.02 | locus YJL095W, strain BCK1, stronger effect = lower value 1 and 0.979 | locus YJL115W, strain asf1, stronger effect = lower value 1.02 | locus YJL129C, strain trk1, stronger effect = lower value 1.02 | locus YJL134W, strain LCB3, stronger effect = lower value 1.01 | locus YJL154C, strain vps35, stronger effect = lower value 1.02 | locus YJL164C, strain tpk1, stronger effect = lower value 1 | locus YJL166W, strain qcr8, stronger effect = lower value 1.03 | locus YJL168C, strain set2, stronger effect = lower value 1.02 | locus YJL187C, strain SWE1 (second series), stronger effect = lower value 1 | locus YJR043C, strain POL32, stronger effect = lower value 0.991
